Out of some 64,000 compounds screened, about 55 (0.09%) were called active. How the calls were made is not given here. The list is a sample of the results.
The compounds below were run against Alkaline phosphatase, tissue-nonspecific isozyme (Homo sapiens) (UniProt P05186) (assay: inhibition of tissue-nonspecific alkaline phosphatase – biochemical, luminescent (AID 518;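 further: plate controls were vehicle for no effect and reference inhibitor for full effect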)). Conditions: purified TNAP enzyme, luminescent substrate readout; at 20 µM; hits give high values.
Alkaline phosphatase, tissue-nonspecific isozyme (Homo sapiens), sequence (P05186 whole entry, looked up): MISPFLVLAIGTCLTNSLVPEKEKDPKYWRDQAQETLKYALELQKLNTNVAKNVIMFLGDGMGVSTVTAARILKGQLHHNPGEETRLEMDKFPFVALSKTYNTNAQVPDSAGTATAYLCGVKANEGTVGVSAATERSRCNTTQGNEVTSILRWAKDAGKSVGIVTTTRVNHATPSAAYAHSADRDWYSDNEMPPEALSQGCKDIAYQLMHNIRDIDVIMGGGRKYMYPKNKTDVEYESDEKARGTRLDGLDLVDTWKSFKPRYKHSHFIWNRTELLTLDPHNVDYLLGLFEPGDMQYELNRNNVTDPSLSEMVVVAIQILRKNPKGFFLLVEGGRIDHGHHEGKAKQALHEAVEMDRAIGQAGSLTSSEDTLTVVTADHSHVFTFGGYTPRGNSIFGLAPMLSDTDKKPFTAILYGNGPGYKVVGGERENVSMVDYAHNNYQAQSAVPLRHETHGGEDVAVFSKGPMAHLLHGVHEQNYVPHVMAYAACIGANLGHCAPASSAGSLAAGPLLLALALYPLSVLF

inhibition, inactive:
Cc1ccc(N(CC(=O)N2CCN(c3ccc(F)cc3)CC2)S(=O)(=O)c2c(C)nn(C)c2C)cc1 8.6%
O=C(c1ccc(Cl)cc1)N1CCC(c2nc(-c3cccs3)no2)CC1 13.1%
CCC(CC)C(=O)NCCNC(=O)C(CC)CC 10.5%
Cc1ccc(OCC(=O)N2CCN(C(=O)CCC3CCCC3)CC2)cc1 6.3%
Cc1cc2c(c(=O)n1CCN(C)C)C(c1ccccc1Br)C(C#N)=C(N)O2 (stereo unspecified) 9.3%
COCCNC(=O)Nc1ccc2c(c1)N(C)C(=O)CS2 1.5%
O=C(c1cc2ccccn2n1)N1CCN(Cc2ccccc2)CC1 2.9%
Cc1onc(-c2ccccc2Cl)c1C(=O)Nc1ccc(-c2cn3cccnc3n2)cc1 4.9%
CCOC(=O)CN1CC23C=CC(O2)C(C(=O)O)C3C1=O (stereo unspecified) 5.4%
O=C(CSc1nnc(-c2cccnc2)n1-c1ccccc1)Nc1ccccn1 2.6%
COc1ccc(OC)c(S(=O)(=O)NC2CCN(Cc3ccccc3)CC2)c1 6.7%
CC(C)(C)n1ncc2c(=O)n(CC(=O)N3CCCc4ccccc43)cnc21 4%
COc1ccc(-c2nnc(SCC(=O)N3CCOCC3)o2)cc1 3.7%
Cc1nn(Cc2ccccc2)c(C)c1CCC(=O)O 7.6%
N#Cc1ccccc1NC(=O)c1ccccc1OCC(=O)NCc1ccco1 7%
COC(=O)c1ccc(NC(=O)COc2ccc(S(=O)(=O)NC(C)C)cc2)cc1 -1.4%
O=C1CC(c2ccco2)Cc2nc(N3CCN(Cc4ccc5c(c4)OCO5)CC3)ncc21 (stereo unspecified) 10.2%
Cc1noc(C)c1S(=O)(=O)N1CCC(C(=O)N(C)Cc2ccccc2)CC1 -0.3%
CN(Cc1ccccc1)Cc1c(F)cccc1F 5.6%
CN1C(=O)CS(=O)c2ccc(C(=O)NC3CC3)cc21 (stereo unspecified) 10%
CCc1c(C)nc2ncnn2c1N1CCC(C(=O)NCc2cccc(OC)c2)CC1 13%
Cc1ccc(NC(=O)C2CCCN2S(=O)(=O)c2ccc3c(c2)CCC(=O)N3)cc1Cl (stereo unspecified) 9%
N#Cc1cc(Sc2ccccn2)c(Sc2ccccn2)cc1C#N 10.6%
CC(=O)Nc1nc2ccccc2n1CCOc1ccccc1 4.8%
O=C(C1CCCN(S(=O)(=O)c2cccc3cccnc23)C1)N1CCN(c2ccc(F)cc2)CC1 (stereo unspecified) 14.6%
O=c1c2ccccc2nc(SCc2nnc(-c3ccccc3)o2)n1-c1ccccc1 3.6%
